Source: PubChem BioAssay AID1117292 (Broad Institute, 2014)
Results with a measured potency or affinity are listed apart. Records with an inconclusive call do not appear. A number with no mark means an inactive call. The source made the active and inactive calls.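 The calls were made as follows: active = compound whose fitted half-maximal dose for signal loss lies within twice the top dose in every replicate test; inconclusive = tests disagree, or flat partial signal loss or poor fit; inactive = every test inactive, flat, rising or too weak.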

Biological target: Endoplasmic reticulum aminopeptidase 1 (Homo sapiens) (UniProt Q9NZ08)
Sequence (Q9NZ08 whole entry, looked up): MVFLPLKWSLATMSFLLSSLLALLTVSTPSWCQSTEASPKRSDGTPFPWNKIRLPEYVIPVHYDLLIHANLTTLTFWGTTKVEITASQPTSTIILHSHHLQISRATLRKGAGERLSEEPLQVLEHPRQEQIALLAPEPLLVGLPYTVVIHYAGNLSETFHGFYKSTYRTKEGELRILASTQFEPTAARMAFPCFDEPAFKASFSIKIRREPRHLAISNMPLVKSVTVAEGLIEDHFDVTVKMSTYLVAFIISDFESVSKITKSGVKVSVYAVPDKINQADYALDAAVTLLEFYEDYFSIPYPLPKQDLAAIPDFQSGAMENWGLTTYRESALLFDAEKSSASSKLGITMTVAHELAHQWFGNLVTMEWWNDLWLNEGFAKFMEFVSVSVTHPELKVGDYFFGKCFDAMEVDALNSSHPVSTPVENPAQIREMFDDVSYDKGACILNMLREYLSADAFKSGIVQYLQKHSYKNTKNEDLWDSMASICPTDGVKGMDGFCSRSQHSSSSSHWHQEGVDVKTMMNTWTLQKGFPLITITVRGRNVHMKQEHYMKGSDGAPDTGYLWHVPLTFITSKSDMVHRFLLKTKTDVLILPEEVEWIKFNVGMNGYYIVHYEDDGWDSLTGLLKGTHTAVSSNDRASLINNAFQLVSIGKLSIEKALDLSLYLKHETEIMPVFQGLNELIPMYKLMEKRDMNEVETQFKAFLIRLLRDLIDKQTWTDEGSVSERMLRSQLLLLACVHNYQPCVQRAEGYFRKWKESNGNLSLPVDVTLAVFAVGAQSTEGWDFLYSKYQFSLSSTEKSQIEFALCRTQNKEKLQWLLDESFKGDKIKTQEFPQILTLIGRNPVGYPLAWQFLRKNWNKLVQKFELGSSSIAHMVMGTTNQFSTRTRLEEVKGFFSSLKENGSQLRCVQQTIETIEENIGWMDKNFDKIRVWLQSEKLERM
Test: blocking ERAP1 cleavage of leucine-AMC substrate – biochemical, fluorescence plate reader, dry powder, dose response (AID 1117292)
Conditions: purified ERAP1, Leu-AMC fluorescence, 60 min; series mostly up to 50 µM; activity change, negative = inhibition: at the top concentration

Structure (SMILES) | activity change, negative = inhibition [%] | outcome
CC(=O)N1CCN(C(=O)CNC(=O)Nc2ccc(C)cc2)CC1 | 11.2 | 
COc1ccc(C(=O)Nc2cc(C)ccc2N2CCCCC2)cc1S(=O)(=O)O | -6.98 | 
Cc1ccc(NC(=O)NC2(C(=O)N3CCN(c4ccccc4)CC3)CCCCC2)cc1 | 4.16 | 
COc1ccc(C(=O)Nc2cccc(C(F)(F)F)c2)cc1S(=O)(=O)O | 36.9 | 
COc1ccc(C(=O)O)cc1S(=O)(=O)Nc1cc(C(F)(F)F)ccc1N(C)C | 104 | 
CC(=O)N1CCN(C(=O)C2(NC(=O)Nc3ccc(C(F)(F)F)cc3)CCCCC2)CC1 | 7.13 | 
CC(=O)N1CCN(C(=O)C2(NC(=O)Nc3ccc(C(F)(F)F)cc3)CCCC2)CC1 | 26.2 | 
CC(=O)N1CCN(C(=O)C2(NC(=O)Nc3ccc(F)cc3)CCCC2)CC1 | 0.022 | 
COc1ccc(C(=O)O)cc1S(=O)(=O)Nc1cc(C(F)(F)F)ccc1N1CCOCC1 | 113 | 
O=S(=O)(Nc1cc(C(F)(F)F)ccc1N1CCCCC1)c1ccc(-c2ccccc2)cc1 | 12.5 | 
COc1ccc(C(=O)O)cc1S(=O)(=O)Nc1cc(C(F)(F)F)ccc1N1CCCCC1 |  | inactive
CC(=O)N1CCN(C(=O)C2(NC(=O)Nc3cccc(F)c3)CCCCC2)CC1 | 3.52 | 
O=[N+]([O-])c1cccc(S(=O)(=O)Nc2cc(C(F)(F)F)ccc2N2CCCCC2)c1 | 0.757 | 
CC(=O)N1CCN(C(=O)C2(NC(=O)Nc3ccccc3F)CCCCC2)CC1 |  | inactive
COc1ccc(C(=O)Nc2cc(F)ccc2N2CCCCC2)cc1S(=O)(=O)O | 25 | 
CC(=O)N1CCN(C(=O)C2(NC(=O)NC(C)(C)C)CCCCC2)CC1 | -0.89 | 
O=[N+]([O-])c1ccc(S(=O)(=O)Nc2cc(C(F)(F)F)ccc2N2CCCCC2)c([N+](=O)[O-])c1 | -9.84 | 
O=S(=O)(Nc1cc(C(F)(F)F)ccc1N1CCCCC1)c1ccccc1 | -1.32 | 
COc1ccc(C(=O)Nc2ccccc2N2CCCCC2)cc1S(=O)(=O)O | 24 | 
COc1ccc(C(=O)Nc2cc(C(F)(F)F)ccc2N2CCCCC2)cc1S(=O)(=O)O | 17.1 | 
O=C(Nc1cc(C(F)(F)F)ccc1N1CCCCC1)c1ccc(S(=O)(=O)O)cc1 | 28 | 
N#Cc1ccc(S(=O)(=O)Nc2cc(C(F)(F)F)ccc2N2CCCCC2)cc1 | 26 | 
